Only some compounds are listed: those with a hit (about 5% of all), similar ones and a draw of the others.
TbPYK inhibitor – inhibitors of Trypanosoma brucei pyruvate kinase; Q57TT1; TbPYK enzyme, Kinase-Glo Plus ATP luminescence, 45 min; Potency, µM (series often up to 76.8 µM), most hits filed as inhibitors; 0.12% of 410,000 active; AID 624173; note: nearly all actives have a fitted effect of over 50% in size
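Screened from lowest to highest concentration, compounds were pinned into TbPYK/substrate mixtures, and ADP (130 uM final) was added. Plates sat at room temperature for 45 min prior to Kinase-Glo Plus detection by luminescence.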
HCMV inh – inhibitors of human cytomegalovirus; 4.5% of 410,000 active; HFF cells, HCMV-luciferase reporter, 72 h; hits give low values; activity change, negative = inhibition, % at 57.5 µM; in the data active = activity change below about -60%; inconclusive = no clear call, values can overlap the other calls; inactive = above about -39%
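Two-dose cell screen: HFF monolayers treated with compounds and infected with luciferase-expressing HCMV at 1 PFU/cell, 72 h at 37C, then lysed for luciferase measurement.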
LmPK inhibitor – LmPK (Leishmania mexicana) enzyme inhibition; Q27686; purified LmPK, Kinase-Glo ATP luminescence, 1 h; Potency, µM (series often up to 57.5 µM), hits mostly inhibitors; 0.37% of 290,000 active
Target sequence (Q27686 whole entry, looked up): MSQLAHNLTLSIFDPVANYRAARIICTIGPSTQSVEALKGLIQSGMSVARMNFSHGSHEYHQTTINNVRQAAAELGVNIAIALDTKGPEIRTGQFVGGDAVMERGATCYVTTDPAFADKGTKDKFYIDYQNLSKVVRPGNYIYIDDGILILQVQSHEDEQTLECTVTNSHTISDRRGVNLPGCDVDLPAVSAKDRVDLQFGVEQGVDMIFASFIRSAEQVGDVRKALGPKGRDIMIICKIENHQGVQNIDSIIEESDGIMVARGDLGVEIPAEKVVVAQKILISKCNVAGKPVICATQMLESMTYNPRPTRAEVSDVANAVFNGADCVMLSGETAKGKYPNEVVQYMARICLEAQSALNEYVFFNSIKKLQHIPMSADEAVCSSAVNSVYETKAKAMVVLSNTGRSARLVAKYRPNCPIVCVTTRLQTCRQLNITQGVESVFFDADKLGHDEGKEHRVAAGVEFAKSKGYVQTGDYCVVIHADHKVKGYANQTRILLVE
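Purified LmPK (0.1 nM) with 0.5 mM PEP and 0.1 mM ADP in imidazole buffer pH 7.2 with MgCl2/KCl, 1 h at room temperature. ATP formed was read by luciferase luminescence and normalized to no-enzyme and uninhibited controls.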
VACV Venus inh – vaccinia inhibition (Venus reporter). Vaccinia virus Venus reporter expression, fluorescence. Potency, µM (top dose mostly 36.5 µM), hits mostly inhibitors. 0.46% of 330,000 active. AID 720580; calls by dose curve; tested in A549 cells; note: nearly all actives have a fitted effect of over 30% in size
Vaccinia mCherry – inhibitors of vaccinia virus infection (mCherry reporter signal) | AID 720579 | Vaccinia virus mCherry reporter infection, fluorescence | Potency, µM (doses to about 36.5 µM), actives largely listed as inhibitors | 0.63% of 310,000 active; calls by dose curve; tested in A549 cells; note: nearly all actives have a fitted effect of over 35% in size
Of the large screens only hits and unclear results are named; the others gave an inactive call. Unless noted, calls come from the whole dose curve; as a rule, active = well fitted curve in the direction sought with a large enough effect; inconclusive = small, poorly fitted or top-dose-only effect, or another doubt; inactive = no such curve, though single readings can be large; an effect the other way counts as inactive or inconclusive.

COC(CN(C)C(=O)C1CCCN(S(=O)(=O)c2ccc3c(c2)oc(=O)n3C)C1)OC (stereo not given)	none (no result: VACV Venus inh, Vaccinia mCherry)
COC(=O)c1c(C)noc1-c1ccc(Cl)cc1	HCMV inh -63.8 (no result: VACV Venus inh, Vaccinia mCherry)
O=C(NCC1CCCO1)C1CC(=O)N(C2CCCCCC2)C1 (stereo not given)	none
NC(=S)N/N=C/c1cccc(Br)c1	VACV Venus inh 0.891µM, Vaccinia mCherry inconclusive
Cc1ccc(C(=O)CSc2nnc(-c3ccco3)o2)o1	VACV Venus inh 10µM, Vaccinia mCherry inconclusive
CCc1cccc(C)c1NC(=O)CSc1nnc(CC)n2c1cc1occc12	HCMV inh -69 (no result: LmPK inhibitor)
CCCCc1c(Cc2ccccc2)ncn1CCc1ccccc1OC	HCMV inh -76 (no result: LmPK inhibitor)
COc1ccc(NS(=O)(=O)c2cc(NC(=O)c3cnc(C)cn3)ccc2N2CCCC2)cc1	HCMV inh -65.5, VACV Venus inh inconclusive
CCCOc1ccc(Cl)cc1/C=C1/C(=O)ON=C1C	none
CCCC(=O)NC(=S)Nc1ccc(Cl)cn1	HCMV inh -69 (no result: VACV Venus inh, Vaccinia mCherry)
CN(Cc1ccccc1)C(=O)c1cccc(NC(=O)Cc2ccc([N+](=O)[O-])cc2)c1	VACV Venus inh inconclusive, Vaccinia mCherry inconclusive (no result: LmPK inhibitor)
CCCN(CCC)CCCNC(=O)c1cn(CCOC)c(=O)c2c1c1ccccc1n2C	none
COc1ccccc1-c1ccc(SCc2ccc([N+](=O)[O-])cc2)nn1	HCMV inh -68
CCc1ccc(-c2cc(C)no2)cc1S(=O)(=O)NCc1ccccc1OC	none (no result: VACV Venus inh, Vaccinia mCherry)
COC(=O)C12OCC34C(CC5C(C)=C(O)C(=O)CC5(C)C3C(O)C1O)OC(=O)C(OC(=O)C=C(C)C)C24 (stereo not given)	HCMV inh -99, VACV Venus inh inconclusive, Vaccinia mCherry 32µM (no result: LmPK inhibitor)
COc1ccc(N2CCN(c3cc(C)c4ccc(C)cc4n3)CC2)cc1	HCMV inh -64.3
Cn1ccs/c1=N\S(=O)(=O)c1ccc(F)cc1	none
c1ccc2c3c([nH]c2c1)CCCC3	none (no result: TbPYK inhibitor, HCMV inh, LmPK inhibitor)
O=C(COc1ccc2c(C(F)(F)F)cc(=O)oc2c1)Nc1ccc(N2CCOCC2)cc1	none (no result: VACV Venus inh, Vaccinia mCherry)
CCOc1cccc(/C=N/NC(=O)c2ccc3c(c2)OCCO3)c1O	HCMV inh active, VACV Venus inh inconclusive, Vaccinia mCherry inconclusive
Cc1cc(C)cc(NC(=O)C2CCN(S(=O)(=O)c3c(C)noc3/C=C/c3ccco3)CC2)c1	none (no result: LmPK inhibitor)
CCCN(c1ccccc1CC)S(=O)(=O)c1ccc2c(c1)CC(C)N2C(=O)C1CC1 (stereo not given)	HCMV inh -92.9, VACV Venus inh inconclusive, Vaccinia mCherry inconclusive (no result: LmPK inhibitor)
CCn1c(C(=O)NCc2ccccc2Cl)cc2sc(Cl)cc21	HCMV inh inconclusive (no result: LmPK inhibitor)
O=[N+]([O-])c1ccc(S(=O)(=O)NCCN2CCOCC2)cc1	none
CCc1ccc(NC(=O)c2ccc3c(c2)C(=O)N(CCOC)C3Nc2ccc(CC)cc2)cc1 (stereo not given)	HCMV inh -89.9, VACV Venus inh inconclusive
CC1=NN(c2nc(-c3ccccc3)cs2)C(=O)C1N=Nc1ccccc1 (stereo not given)	none
C=CCn1c(COc2ccc(Cl)cc2)nnc1SCC(=O)NCC(=O)OCC	TbPYK inhibitor inconclusive (no result: VACV Venus inh, Vaccinia mCherry)
CCOc1ccccc1/C=C/C(=O)NCC(=O)N1CCC(N(C)C2CCCCC2C)CC1 (stereo not given)	HCMV inh inconclusive
CC(C)(C)c1nnc(N/N=C/c2cc(Br)ccc2O)n(N)c1=O	HCMV inh -101, VACV Venus inh inconclusive, Vaccinia mCherry 2.5µM
Cc1ccsc1/C=N\NC(=O)c1n[nH]c2c1CCC2	LmPK inhibitor 10µM, VACV Venus inh inconclusive, Vaccinia mCherry inconclusive
O=C(Nc1nnc(-c2ccc(F)cc2)s1)Nc1ccccc1F	none (no result: VACV Venus inh, Vaccinia mCherry)
Cc1ccc(-n2nnc(-c3cccnc3)n2)cc1	none (no result: LmPK inhibitor)
N#C/C(=C/c1ccc(N2CCCCCC2)o1)c1ccc(F)cc1	TbPYK inhibitor inconclusive (no result: HCMV inh, LmPK inhibitor)
O=C(Nc1ccc(CN2CCOCC2)cc1)c1cc2ccccc2o1	none
COc1ccc(CC(=O)N(Cc2ccccc2)c2cccc(C)c2)cc1OC	HCMV inh inconclusive
Cc1ccccc1-c1noc(-c2ccc(N3CCOCC3)c([N+](=O)[O-])c2)n1	none (no result: LmPK inhibitor)
COC(=O)c1ccccc1NC(=O)CCCOc1cc(=O)n(C)c2ccccc12	HCMV inh -99.4 (no result: LmPK inhibitor)
CS(=O)(=O)N1CCN(c2ccccc2NC(=O)c2ccc(-c3ccc(Br)cc3)o2)CC1	none (no result: VACV Venus inh, Vaccinia mCherry)
O=C(COC(=O)c1ccccc1)Nc1ccccc1N1CCOCC1	none (no result: Vaccinia mCherry)
Cc1ccc(C(=O)/C=C\NCc2ccccc2)cc1	none
Cc1ccccc1NC(=O)C(Cl)=C(Cl)Cl	HCMV inh -77.9, Vaccinia mCherry inconclusive
COc1ccc(C2/C=C\CN(S(=O)(=O)c3ccc(C)cc3)CC(=O)N2Cc2cccc(F)c2)cc1 (stereo not given)	VACV Venus inh inconclusive (no result: LmPK inhibitor)
NC(=S)N/N=C/c1cn(-c2ccccc2)nc1-c1cccnc1	TbPYK inhibitor inconclusive, VACV Venus inh inconclusive, Vaccinia mCherry inconclusive
CC(C)Cn1c(=O)c(-[n+]2ccccc2)c([O-])c2ccccc21	none
N#Cc1cccc(NC(=O)N2CC[C@@]3(CCCNC3)C2)c1	none (no result: HCMV inh, LmPK inhibitor, VACV Venus inh, Vaccinia mCherry)
COCCc1nn2c(=O)cc(COC(=O)c3ccco3)nc2s1	none (no result: LmPK inhibitor)
CCN1C(=O)C(CC(=O)NCCc2ccccc2)N(NC(=O)c2cccnc2)C1=S (stereo not given)	HCMV inh inconclusive
O=C(CNC(=O)c1ccccc1)N/N=C/c1ccc([N+](=O)[O-])s1	HCMV inh inconclusive, VACV Venus inh 10µM, Vaccinia mCherry 10µM
O=C(N/N=C/C1=C(N2CCOCC2)C(=C\c2ccccc2)/CC1)Nc1ccccc1	HCMV inh -71
COc1ccc(/C=C/C(=O)NCCCN2CCCC2)cc1	HCMV inh -103 (no result: VACV Venus inh, Vaccinia mCherry)
CCCCN(C=O)c1c(CC)nc2ccc(C(=O)Nc3cc(-c4ccccc4)ccc3OC)cn12	none (no result: LmPK inhibitor)
CCN1CCN(C(c2ccc(C(F)(F)F)cc2)c2ccc3cccnc3c2O)CC1 (stereo not given)	HCMV inh -85, VACV Venus inh inconclusive, Vaccinia mCherry inconclusive
O=C1CC(c2ccc(Cl)c([N+](=O)[O-])c2)c2ccc3ccccc3c2N1 (stereo not given)	VACV Venus inh inconclusive, Vaccinia mCherry 11µM
CC(NC(=S)Nc1ccccc1OC(F)F)C(C)(C)C (stereo not given)	HCMV inh -65
Cc1nc2c(Cl)cc(Cl)cc2[nH]1	HCMV inh -65.5 (no result: Vaccinia mCherry)
CCOc1cccc(C2CC(=O)Nc3cc4c(cc32)OCCO4)c1 (stereo not given)	none (no result: LmPK inhibitor)
Cc1ccc(CNC(=O)CCc2nc(-c3cccs3)no2)cc1	HCMV inh -75
O=C(Nc1ccc(Oc2ccccc2)nc1)C1CCN(Cc2cccc(F)c2)CC1	HCMV inh -68.8
O=C(Nc1cccc(Cl)c1)Nc1nnc(-c2ccncc2)s1	HCMV inh -97.8, VACV Venus inh inconclusive
Cc1[nH]n(-c2ccccc2)c(=O)c1N=Nc1ccccc1O	HCMV inh -99
COc1ccc(/C=N/Nc2nc(-c3ccc(C)cc3)c(NC(C)=O)s2)cc1	Vaccinia mCherry 10µM

Screening results from PubChem BioAssay.
